Rows were chosen to be rich in hits. Some 1.1% of all compounds tested hit in one or more screens of this group.
gsp antagonist: antagonizes gsp, the McCune-Albright syndrome mutation. gsp-mutant cells, cAMP HTRF, 30 min. Potency, µM (doses to about 76.9 µM), most hits filed as inhibitors. 0.4% of 340,000 active. AID 624288; calls by dose curve; cell line not stated here;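 note: intracellular cAMP measured with PDE inhibitor Ro 20-1724 present during compound exposure; nearly all actives have a fitted effect of over 65% in size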
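HTRF cAMP read-out (cAMP-d2 plus anti-cAMP antibody-K in lysis buffer, 30 min RT). Before lysis, cells are exposed to compounds with […] for 30 min at 37C in DPBS containing Ca/Mg, BSA and Tween 20.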
Tb PFK inh: blocks T. brucei phosphofructokinase | O15648 | 0.17% of 330,000 active | Potency, µM (doses to about 57.5 µM), usual class: inhibitors | T. brucei PFK, ADP-Glo luminescence; note: nearly all actives have a fitted effect of over 60% in size
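Luminescent ADP detection (ADP-Glo, two-step: ATP depletion then ADP-to-ATP conversion for luciferase) reported PFK activity after 45 min room-temperature reaction of 1.25 nM enzyme with 0.5 mM F6P and 0.1 mM ATP at pH 8.0.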
RXFP1 ag: agonists of human relaxin receptor RXFP1; Q9HBX9; HEK293T-RXFP1 cAMP TR-FRET, 30 min; response scale: percent of porcine relaxin response, buffer zero; Potency, µM (titrated, usually from 57.5 µM), actives largely listed as activators; 0.3% of 370,000 active; note: nearly all actives have a fitted effect of over 60% in size
Target sequence (Q9HBX9 whole entry, looked up): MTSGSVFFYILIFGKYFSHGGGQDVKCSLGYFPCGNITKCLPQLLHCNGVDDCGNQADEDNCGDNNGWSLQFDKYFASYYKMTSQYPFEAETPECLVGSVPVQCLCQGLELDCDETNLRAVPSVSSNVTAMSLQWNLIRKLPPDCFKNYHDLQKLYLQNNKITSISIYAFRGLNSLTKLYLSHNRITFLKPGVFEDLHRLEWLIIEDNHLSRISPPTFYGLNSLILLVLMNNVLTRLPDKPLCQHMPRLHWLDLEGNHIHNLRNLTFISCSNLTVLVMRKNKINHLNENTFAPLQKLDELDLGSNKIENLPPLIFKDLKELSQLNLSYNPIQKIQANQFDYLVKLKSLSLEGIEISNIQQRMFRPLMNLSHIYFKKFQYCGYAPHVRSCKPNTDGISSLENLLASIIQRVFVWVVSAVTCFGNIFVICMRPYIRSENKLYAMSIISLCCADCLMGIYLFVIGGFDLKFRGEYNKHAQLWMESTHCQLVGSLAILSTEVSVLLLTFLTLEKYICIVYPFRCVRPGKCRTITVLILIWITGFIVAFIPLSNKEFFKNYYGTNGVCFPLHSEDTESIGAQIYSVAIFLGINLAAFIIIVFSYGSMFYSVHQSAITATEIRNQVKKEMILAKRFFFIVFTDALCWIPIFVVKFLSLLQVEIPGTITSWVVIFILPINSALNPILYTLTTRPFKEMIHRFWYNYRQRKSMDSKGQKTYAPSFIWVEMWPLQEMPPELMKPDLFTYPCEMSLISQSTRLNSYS
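cAMP rise read by TR-FRET after 30 min, 37C compound exposure (up to 58 uM) in RXFP1-transfected HEK293 cells with Ro 20174 present. EC50 from Hill-equation fits, with 29 nM porcine relaxin as 100% and buffer as basal.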
p53 reactivation: mutant p53 re-activation in reporter cells; H1299 p53-A138V BP100-luciferase reporter, luminescence, 24 h; Potency, µM (top dose mostly 92.2 µM), actives largely listed as activators; 0.063% of 320,000 active; AID 504706; note: nearly all actives have a fitted effect of over 45% in size
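H1299 (p53-null), stable ts p53-A138V + BP100-Luc; 1000 cells/well, Opti-MEM/10% FBS; cpd 4 pt, 1:5; 24 h, 37 deg C, 5% CO2; detection reagent 10 min RT; luminescence.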
gsp ag: agonists of gsp mutant (McCune-Albright syndrome). gsp mutant cells, cAMP HTRF, 30 min. Potency, µM (doses to about 76.9 µM), most hits filed as activators. AID 624287. 0.13% of 340,000 active; active = well fitted activation curve with a large enough effect; inconclusive = small, poorly fitted or top-dose-only effect, or another doubt; inactive = no such curve, though single readings can be large or run the other way; cell line not stated here;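 note: phosphodiesterase inhibitor Ro 20-1724 added with compounds to block cAMP breakdown; nearly all actives have a fitted effect of over 60% in size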
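Cells stably selected in G418 were plated at 2000/well, grown 16-24 hr, then given compounds in DMSO with the PDE inhibitor […] (300 uM solution added) for 30 min at 37C; cAMP was read by HTRF.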
RXFP1 antag: antagonists of human relaxin receptor RXFP1; Q9HBX9; HEK293-RXFP1, relaxin-stimulated cAMP HTRF, 30 min; active compounds read low; activity change, negative = inhibition, % at 57.5 µM; 0.59% of 350,000 active; AID 1259400;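 active = activity change of -60% or lower, but not beyond a set lower limit; inconclusive = change between -60% and -40%, or beyond the set limit; inactive = change above -40%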
Hits are given with their value; 0 = inactive; ? = inconclusive; - = no result shown; [ ] = dose if it differs, or a comment. Unless noted, calls come from the whole dose curve; as a rule, active = well fitted curve in the direction sought with a large enough effect; inconclusive = small, poorly fitted or top-dose-only effect, or another doubt; inactive = no such curve, though single readings can be large; an effect the other way counts as inactive or inconclusive.

SMILES	gsp antagonist	Tb PFK inh	RXFP1 ag	p53 reactivation	gsp ag	RXFP1 antag
COc1c(OC(C)=O)ccc(/C=C/c2ccc3ccccc3n2)c1[N+](=O)[O-]	25.1µM	0	0	?	0	0
O=C1C=CC(=O)N1c1ccc2c(c1)C(NC(=O)C(F)(F)F)c1ccccc1-2 (stereo unspecified)	0	-	-	-	0	-97
Cc1cc(S(=O)(=O)Nc2ccc(C(=O)O)cc2)c(C)c(S(=O)(=O)c2ccc(Cl)cc2)c1	-	-	0	-	-	0
COC(=O)C1CCN(C(=O)c2ccccc2NC(C)=O)CC1	0	0	0	0	0	0
O=C(N/N=C/c1oc(O)c2ccccc12)c1ccccc1	0	0	0	0	0	0
CCc1cc2cc3c(cc2nc1SCC(=O)Nc1nccs1)OCO3	0	0	12.6µM	0	?	0
COc1ccccc1CN1CCC(CNC(=O)c2cnn(-c3ccc(Cl)cc3)c2C2CCN(C(=O)OC(C)(C)C)CC2)CC1	-	-	0	-	-	-61.1
N#C/C(=C\c1ccccc1)C(=O)NCc1ccc(F)cc1	0	0	0	0	0	-65.1
Cc1cc(C)nc(NS(=O)(=O)c2ccc(NC(=O)COc3ccccc3F)cc2)n1	0	0	0	0	0	0
Cc1cc(C)c(NC(=O)C(=O)NCCc2csc(-c3ccc(F)cc3)n2)c(C)c1	-	-	0	-	-	0
COc1ccc(OC)c(NC(=O)CSc2nc3[nH]c(=O)[nH]c(=O)c3s2)c1	0	-	-	-	0[15.4 µM]	0
Cc1ccnc(NC(=O)c2cccc(S(=O)(=O)Nc3ccc(C)cc3C)c2)c1	0	0	-	0	?	-77
COc1ccc([N+](=O)[O-])cc1NC(C)C	0	0	0	0	0	0
Cc1cccc(-n2nnnc2S(C)(=O)=O)c1	-	-	0	-	-	-84
CC(C)(C)c1ccc(C(=O)CC(Sc2ccc(Cl)cc2)C(=O)O)cc1 (stereo unspecified)	0	?	0	0	0	-95.8
COCCOCCn1c(/C=C/c2ccccc2)nc2ccccc21	0	0	0	0	0[15.4 µM]	0
Nc1nonc1-n1nnc(C(=O)N/N=C/c2cccnc2)c1CSc1ccccc1	0	0	0	0	0	0
CCN(CC(=O)Nc1ccc(NC(C)=O)cc1)C(=O)c1n[nH]c(=O)c2ccccc12	-	0	0	0	0[15.4 µM]	0
O=C(Cc1ccccc1)Nc1cccc(-c2nc3cccnc3s2)c1	-	-	0	-	-	0
COCCn1c(C)cc(O)c(C(c2ccc(F)cc2)N2CCC(C)CC2)c1=O (stereo unspecified)	-	-	0	-	-	0
Cc1ccc(C)c(OCCC(=O)OCC(=O)Nc2cc(S(=O)(=O)N3CCOCC3)ccc2C)c1	0	0	0	0	0[15.4 µM]	0
N#Cc1ccc(-c2ccc(OCC(=O)NN=Cc3ccncc3)cc2)cc1	35µM	0	-	0	0	0
O=C1Cc2cc(CCN3CCN(c4nsc5ccccc45)CC3)c(Cl)cc2N1	-	0	0	-	-	-107
CC(=O)c1c(C)[nH]c(C(=O)COC(=O)COc2ccccc2F)c1C	0	0	0	0	?	0
CCc1cccc(C)c1NC(=O)COC(=O)C1CC(=O)N(CCc2ccc(OC)c(OC)c2)C1 (stereo unspecified)	0	0	0	0	0	0
SMILES	gsp antagonist	Tb PFK inh	RXFP1 ag	p53 reactivation	gsp ag	RXFP1 antag
C/C(NC(=O)c1cccc(F)c1)=C1/C(=O)C[C@@H]2[C@H]1C2(C)C	0	0	0	?	0	-
CCN(CC)C(=O)C1=C(C)N(CCC2=CCCCC2)C(=O)C(CC(=O)NCCc2ccccn2)C1 (stereo unspecified)	-	-	-	-	0	0
O=Nc1c(-c2c(O)[nH]c3cc(Br)ccc23)[nH]c2ccccc12	20µM	0	0	-	-	-
CC(=O)c1ccc(NC(=O)Nc2ccc3c(c2)N(C)C(=O)CS3)cc1	35.5µM	0	0	0	?	-69.8
O=C(c1ccc(-c2ccccc2)cc1)c1ccc([N+](=O)[O-])cc1	-	0	0	0	-	-
Cn1c(SCc2ccccc2)nccc1=O	0	-	-	-	0[15.4 µM]	0
CCn1c(=O)cc(SCC(=O)NCCCN2CCN(c3ccc(F)cc3)CC2)c2ccccc21	0	0	0	0	22.4µM	0
COc1ccccc1NC(=O)Nc1nc(CC(=O)N2CCN(c3ccc(F)cc3)CC2)cs1	0	0	0	0	0	0
COc1ccc(OCC(=O)N/N=C/c2ccncc2)cc1	0	0	0	0	0	0
COc1ccc(/C=C/C(=O)C2(O)CCCCC2)cc1	0	0	0	39.8µM	0	0
COc1ccc(NCC(=O)n2c(C)c(C)c3ccccc32)cc1OC	0	0	0	0	0	0
CN(C)CCCNC(=S)N(CCN(C)C)Cc1cc2cc3c(cc2[nH]c1=O)OCCO3	0	0	0	-	0	0
Cc1ccc(S(=O)(=O)N2CCN(C(=O)CN3C(=O)NC4(CCCCC4)C3=O)CC2)c(C)c1	0	0	0	0	0[15.4 µM]	-61.0
O=C1CC(=O)N(Cc2ccco2)C(=O)N1	0	23.9µM	0	0	0	0
OCCCNc1cc(-c2ccccc2)nc2cc(-c3ccc(F)cc3)nn12	35µM	0	0	-	0	0
Cc1ccccc1OCC(=O)Nc1ccc2nc(SCC(=O)N3CCOCC3)sc2c1	-	-	0	-	-	?
CCCCOc1ccccc1Cn1c(=O)sc2ccccc21	-	-	0	-	-	-68.0
CC(C)NC(=S)NN=C1CCC(c2ccccc2)CC1 (stereo unspecified)	0	0	0	0	0[15.4 µM]	0
COc1cc(NC(=O)C(C)Oc2ccccc2)ccc1NC(=O)COc1ccccc1 (stereo unspecified)	40µM	0	0	0	0	0
Cc1ccc(N=Cc2cc(Cc3ccccc3Cl)cc([N+](=O)[O-])c2O)c(O)c1	0	0	0	?	0	-96.1
O=C(Nc1nc(-c2ccccc2)cs1)c1cccc([N+](=O)[O-])c1	50µM	0	0	0	0	0
O=C(/C=C\c1ccco1)NC(=S)Nc1ccccc1O	0	0	0	0	0	0
CC1=C(SCc2ccccc2)C(=O)c2ccccc2C1=O	0	-	-	-	11µM	?
CCOC(=O)c1c(C)n(-c2ccccc2)c2ccc(OC(=O)c3ccccc3NC(=O)C(C)(C)C)cc12	-	-	0	-	-	-64
CCc1cccc(N2C(=O)N(CC(=O)NCc3cccc(OC)c3OC)c3ccccc3S2(=O)=O)c1	-	-	0	-	-	-
COc1ccc(CN(C)CC(O)COc2ccc(-c3ccccc3)cc2)cc1OC (stereo unspecified)	0	0	0	0	0	-66
COc1ccc(C(=O)Nn2cnc3ccccc3c2=O)cc1[N+](=O)[O-]	0	0	0	0	0	0
CCOc1ccc(C2CC(c3cccc(C)c3)n3ncnc3N2)cc1 (stereo unspecified)	0	0	0	0	0	-
